Values without a mark were called inactive. Results filed as inconclusive are left out. Entries that show only a call come without a potency. Calls of active or inactive are those of the source. Calls come from the whole dose curve; as a rule, active = well fitted curve in the direction sought with a large enough effect; inconclusive = small, poorly fitted or top-dose-only effect, or another doubt; inactive = no such curve, though single readings can be large; an effect the other way counts as inactive or inconclusive.
What was measured:
[1] = test system: Zika virus NS2B-NS3 protease (linked construct); experiment: Primary screen NINDS Rhodamine qHTS for Zika virus inhibitors (AID 1347160); note: nearly all actives have a fitted effect of over 55% in size
In short: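 In 10 mM Tris-HCl pH 8.0 containing 0.01% Tween 20, linked NS2B-NS3 protease (25 nM final) is exposed to test compounds for 15 min. Cleavage of 1.5 microM Rhodamine110 substrate is tracked by fluorescence over 15 min.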

[2] = biological target: Glutathione peroxidase 1 (Homo sapiens) (UniProt P07203); experiment: Primary qHTS Assay for Inhibitors of Recombinant Selenoprotein Glutathione Peroxidase 1 (GPX1) (AID 1845191); note: nearly all actives have a fitted effect of over 65% in size
Glutathione peroxidase 1 (Homo sapiens), sequence (P07203 whole entry, looked up): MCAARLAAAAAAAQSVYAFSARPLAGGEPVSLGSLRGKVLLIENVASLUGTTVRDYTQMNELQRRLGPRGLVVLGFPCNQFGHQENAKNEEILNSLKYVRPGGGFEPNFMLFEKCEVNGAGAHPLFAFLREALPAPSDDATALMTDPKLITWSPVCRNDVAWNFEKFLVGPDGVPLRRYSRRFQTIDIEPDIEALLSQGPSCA
In short: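 Recombinant GPX1 (10 nM final) was preincubated with compound for 30 min at room temperature, then reacted with 1 mM GSH, 0.5 mM CHP, 0.5 mM NADPH and 100 nM glutathione reductase; NADPH fluorescence (340/450 nm) was read at 0 and 15 min.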

[3] = biological target: Phospholipid hydroperoxide glutathione peroxidase GPX4 (Homo sapiens) (UniProt P36969); experiment: Primary qHTS Assay for Inhibitors of Recombinant Selenoprotein Glutathione Peroxidase 4 (GPX4) (AID 1845192); settings: outcome: dose series up to 50 µM unless noted; note: nearly all actives have a fitted effect of over 65% in size
Phospholipid hydroperoxide glutathione peroxidase GPX4 (Homo sapiens), sequence (P36969 whole entry, looked up): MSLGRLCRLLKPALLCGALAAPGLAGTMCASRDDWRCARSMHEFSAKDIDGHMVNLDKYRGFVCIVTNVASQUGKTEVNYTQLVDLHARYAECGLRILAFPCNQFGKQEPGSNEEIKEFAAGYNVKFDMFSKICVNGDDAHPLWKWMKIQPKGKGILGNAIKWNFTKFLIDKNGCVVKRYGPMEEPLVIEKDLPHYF
In short: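 GR-coupled readout: 100 nM GR, 1 mM GSH, 0.5 mM NADPH; NADPH fluorescence (ex 340/em 450 nm) read at t=0 and after 15 min RT. GPX4 200 nM, preincubated 30 min with compound; substrate 0.5 mM CHP.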

[4] = biological target: Luciferin 4-monooxygenase (Photinus pyralis) (UniProt P08659); experiment: Primary firefly luciferase (FLuc) qHTS assay for identification of artifact compounds. (AID 1845220); note: nearly all actives have a fitted effect of over 60% in size
In short: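 qHTS, 15 min compound preincubation with substrate (10 uM luciferin, 10 uM ATP) at RT, then 10 nM FLuc; 5 min; luminescence; % inhibition vs no-enzyme/DMSO controls, 4-parameter Hill fit.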

[5] = test system: Nanoluciferase (engineered Oplophorus gracilirostris luciferase); experiment: Primary Nanoluciferase (NLuc) qHTS assay for identification of artifact compounds. (AID 1845222)
In short: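 Luminescence read-out of secreted NLuc in S16 cell conditioned medium (1:55); compounds tested with 15 min RT preincubation, then Nano-Glo substrate 1:100, 5 min. % inhibition vs no-enzyme and DMSO controls, 4-parameter Hill fit.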

C33A = experiment: Primary qHTS to identify gynecologic anti-cancer compounds using libraries of approved drugs and bioactive compounds (AID 1345084); settings: Gynecologic cancer cell panel viability, ATPlite luminescence, 48 h; series mostly up to 57.5 µM; note: nearly all actives have a fitted effect of over 55% in size; note: potency is the fitted concentration of half-maximal effect
In short: (§1)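 Cytotoxicity screen measuring ATP content by luciferase luminescence. Each compound is applied at five concentrations for 48 h at 37 C with 5% CO2.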

CASKI = experiment: as above; settings: Gynecologic cancer cell panel viability, ATPlite luminescence, 48 h; series mostly up to 57.5 µM
In short: as §1

Es-2 = experiment: as above; settings: Gynecologic cancer cell panel viability, ATPlite luminescence, 48 h; series mostly up to 57.5 µM
In short: as §1

HeLa = experiment: as above; settings: Gynecologic cancer cell panel viability, ATPlite luminescence, 48 h; series mostly up to 57.5 µM
In short: as §1

Hek293T = experiment: as above; settings: Gynecologic cancer cell panel viability, ATPlite luminescence, 48 h, control line for the selectivity index; series mostly up to 57.5 µM
In short: as §1

JEG-3 = experiment: as above; settings: Gynecologic cancer cell panel viability, ATPlite luminescence, 48 h; series mostly up to 57.5 µM
In short: as §1

OV90 = experiment: as above; settings: Gynecologic cancer cell panel viability, ATPlite luminescence, 48 h; series mostly up to 57.5 µM
In short: as §1

Tov-21-G = experiment: as above; settings: Gynecologic cancer cell panel viability, ATPlite luminescence, 48 h; series mostly up to 57.5 µM
In short: as §1

Tov112D = experiment: as above; settings: Gynecologic cancer cell panel viability, ATPlite luminescence, 48 h; series mostly up to 57.5 µM
In short: as §1

[6] = test system: Zika virus NS2B-NS3 protease (unlinked complex); experiment: Primary screen GU Rhodamine qHTS for Zika virus inhibitors: Unlinked NS2B-NS3 protease assay (AID 1347159); note: nearly all actives have a fitted effect of over 60% in size
In short: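 Percent inhibition derives from the 15-min fluorescence change (ex 480, em 540 nm), normalized to no-enzyme and no-inhibitor wells. Reactions contained 25 nM NS2B-NS3 complex and 1.5 microM substrate in 10 mM Tris-HCl pH 8.0.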

[7] = Primary qHTS for inhibitors of nuclear receptor binding SET domain protein 2 (NSD2) in an isogenic RCH-ACV NSD2 p.E1099K mutant (9B) (AID 1645876); note: potency is the fitted concentration of half-maximal effect; nearly all actives have a fitted effect of over 70% in size
[8] = Primary qHTS for inhibitors of nuclear receptor binding SET domain protein 2 (NSD2) in an RCH-ACV wild type WT cells (2C) (AID 1645877); note: potency is the fitted concentration of half-maximal effect; nearly all actives have a fitted effect of over 70% in size
[9] = Primary redox qHTS assay for identification of artifact compounds. (AID 1845223); note: potency is the fitted concentration of half-maximal effect
In short: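 Amplex Red (25 uM) and HRP (250 mU/mL) in HBSS, with compounds for 15 min, then 250 uM DTT for 30 min, room temperature, dark. Fluorescence 525/598 nm read; normalized to DMSO and 10 uM DA3003; Hill fit.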

PA-1 = experiment: Primary qHTS to identify gynecologic anti-cancer compounds using libraries of approved drugs and bioactive compounds (AID 1345084); settings: Gynecologic cancer cell panel viability, ATPlite luminescence, 48 h; series mostly up to 57.5 µM; note: nearly all actives have a fitted effect of over 55% in size; note: potency is the fitted concentration of half-maximal effect
In short: as §1

[10] = biological target: Calcium and integrin-binding protein 1 (Homo sapiens) (UniProt Q99828); experiment: Primary qHTS for Identification of Calcium Integrin Binding Protein 1 (CIB1) Competitor (AID 1508620);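 note: GST tagged CIB1 binding a fluorescein labelled alphaIIb integrin peptide tracer; top concentration of the series differs between compounds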
Calcium and integrin-binding protein 1 (Homo sapiens), sequence (Q99828 whole entry, looked up): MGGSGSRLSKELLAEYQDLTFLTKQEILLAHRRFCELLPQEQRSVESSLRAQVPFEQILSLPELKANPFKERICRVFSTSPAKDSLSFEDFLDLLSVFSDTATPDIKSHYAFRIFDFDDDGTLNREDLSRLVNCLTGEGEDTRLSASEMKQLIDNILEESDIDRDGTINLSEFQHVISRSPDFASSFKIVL
In short: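 Fluorescence polarization competition: CIB1-GST (1 uM final) preincubated with compound 15 min at room temperature, then FITC-labeled alphaIIb peptide (100 nM final) added for another 15 min. Polarization read at Ex 480/Em 540.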

| Structure (SMILES) | Potency [1] | Potency [2] | Potency [3] | Potency [4] | Potency [5] | Potency (C33A) | Potency (CASKI) | Potency (Es-2) | Potency (HeLa) | Potency (Hek293T) | Potency (JEG-3) | Potency (OV90) | Potency (Tov-21-G) | Potency (Tov112D) | Potency [6] | Potency [7] | Potency [8] | Potency [9] | Potency (PA-1) | outcome [10] |
| --- | --- | --- | --- | --- | --- | --- | --- | --- | --- | --- | --- | --- | --- | --- | --- | --- | --- | --- | --- | --- |
| CC1CCN(c2cc(NC(=O)c3ccccc3)ncn2)CC1 | inactive | inactive | inactive | inactive | inactive | inactive | inactive | inactive | inactive | inactive | inactive | inactive | inactive | inactive | – | – | – | – | – | – |
| COc1ccc2c(c1)C[C@H](C(=O)Nc1ccc(-c3cn[nH]c3)cc1OCCN(C)C)CO2 | inactive | inactive | inactive | inactive | inactive | inactive | inactive | inactive | – | inactive | inactive | inactive | inactive | inactive | inactive | 0.291 µM (active) | 0.164 µM (active) | inactive | inactive | – |
| CCOC(=O)c1cccc(CNc2ccc(N(C)C(=O)Nc3ccccc3)cc2)c1 | inactive | inactive | inactive | inactive | inactive | – | – | – | inactive | – | inactive | – | inactive | inactive | inactive | 14.5 µM (active) | 14.5 µM (active) | 23.8 µM (active) | – | – |
| Cc1ccc(CCCO)c(NCc2ccc3nc(NCCCN4CCOCC4)n(Cc4nc(C)ccc4O)c3c2)c1 | inactive | inactive | inactive | inactive | inactive | inactive | inactive | inactive | inactive | inactive | inactive | – | inactive | inactive | – | 12.9 µM (active) | 11.5 µM (active) | – | – | inactive |
| C[C@@H](c1nc(-c2ccc(C#N)cc2)cs1)[C@](O)(Cn1cncn1)c1cc(F)ccc1F | inactive | inactive | inactive | inactive | inactive | inactive | inactive | inactive | inactive | inactive | inactive | inactive | inactive | inactive | inactive | 8.17 µM (active) | 11.5 µM (active) | inactive | inactive | inactive |
| CN(C)CCCNc1nc(CN2CCN(C(c3ccc(Cl)cc3)c3ccc(Cl)cc3)CC2)nc2ccccc12 | inactive | – | inactive | inactive | inactive | inactive | inactive | inactive | inactive | inactive | inactive | – | inactive | inactive | inactive | 9.16 µM (active) | 7.28 µM (active) | – | inactive | inactive |
| CCC[C@@H](NC(=O)N1C(=O)C(CC)(CC)[C@@H]1Oc1ccc(C(=O)N2CCN(C)CC2)cc1)c1ccc2c(c1)OCO2 | inactive | inactive | inactive | inactive | inactive | inactive | inactive | inactive | inactive | inactive | inactive | inactive | inactive | inactive | – | – | – | – | inactive | inactive |
| C=C1CC[C@@H]2[C@](C)(CO)[C@H](O)CC[C@@]2(C)[C@@H]1C/C=C1/C(=O)OC[C@@H]1O | inactive | – | inactive | inactive | inactive | – | – | inactive | inactive | – | inactive | inactive | – | – | inactive | – | – | inactive | – | inactive |
| CCC(=O)c1cc(-c2ccc(Cl)cc2)n(-c2ccc(S(N)(=O)=O)cc2)c1C | inactive | inactive | inactive | inactive | inactive | inactive | inactive | inactive | inactive | inactive | inactive | inactive | inactive | inactive | inactive | 23 µM (active) | 16.3 µM (active) | inactive | inactive | inactive |
| C/C=C(/COC(=O)/C(C)=C/C)C(=O)OC/C=C/c1ccc(OC)cc1 | inactive | inactive | inactive | inactive | inactive | inactive | inactive | inactive | inactive | inactive | inactive | inactive | inactive | – | inactive | – | – | inactive | – | inactive |
| COc1cc(O)ccc1OCCNCC(O)COc1cccc2[nH]c3ccccc3c12 (configuration not stated) | inactive | inactive | inactive | inactive | inactive | inactive | inactive | inactive | inactive | inactive | inactive | inactive | inactive | inactive | inactive | 20.5 µM (active) | 20.5 µM (active) | inactive | inactive | inactive |
| Cc1ccccc1C(=O)Nc1ccc(C(=O)N2CCC[C@@H](O)c3cc(Cl)ccc32)c(C)c1 | inactive | inactive | inactive | inactive | inactive | inactive | inactive | inactive | inactive | inactive | inactive | inactive | inactive | inactive | inactive | – | – | inactive | inactive | – |
| O=C(c1ccc(F)c(F)c1Nc1ccc(I)cc1F)N1CC(O)(C2CCCCN2)C1 (configuration not stated) | inactive | inactive | inactive | inactive | inactive | 35.5 µM (active) | 28.2 µM (active) | – | – | inactive | inactive | – | – | – | inactive | 20.5 µM (active) | 18.3 µM (active) | inactive | – | inactive |

— PubChem BioAssay (NCATS)
